Several values for one entry are separate records, joined by “and”; a condition that tells them apart may be missing. Equal values may be shown once. Records with an inconclusive call do not appear. Where a call stands in place of a potency, no number is given. Some compounds were tested as several samples or in several runs, with calls that do not always agree. Activity calls are given as the source filed them. Calls come from the whole dose curve; as a rule, active = well fitted cell-killing curve with a large enough effect in the repeat runs; inconclusive = weak or mixed curves; inactive = flat fitted curve, though single readings scatter.
Assay: qHTS assay to identify small molecule antagonists of the estrogen related receptor (ERR) signaling pathway from Tox21 library - cell viability counter screen (AID 1224834); note: nearly all actives have a fitted effect of over 30% in size
Conditions: ERR reporter cells viability, CellTiter-Fluor, 17.5 h; series mostly up to 92.4 µM
Text: National Center for Advancing Translational Sciences [NCATS]
NIH Chemical Genomics Center [NCGC]
U.S. Environmental Protection Agency [EPA]
National Institutes of Environmental Health Sciences [NIEHS]
National Toxicology Program [NTP]
U.S. Food and Drug Administration [FDA]
Estrogen related receptors (ERRs), the first orphan nuclear receptors discovered, play an important role in the control of cellular energy metabolism. ERRs are required for high-energy production in response to the environmental challenges. ERR-alpha was also identified as an adverse marker for breast cancer progression; ERR-alpha-positive tumors have a poor prognosis. To screen and to identify environmental compounds that perturb the ERR signaling pathways could provide valuable information for potential therapeutic or preventive measures in the treatment of metabolic disease. To differentiate true ERR antagonists or agonist from cytotoxic substances, the assay is multiplexed with cell viability assay.
Tox21 Assay Protocol Summary:
The ERR cells were dispensed at 2,000 cells/5 ul/well in 1536-well white plates using a Multidrop dispenser. After the assay plates were incubated at a 37 C/5% CO2 incubator for 6 hours, 23 nL of compounds dissolved in DMSO, positive and negative controls or DMSO only was transferred to the assay plate by a pin tool. The plates were incubated at 37 C for 17.5 hours. 1 ul/well of CellTiter-Fluor reagent was added into the assay plates using a Flying Reagent Dispenser. After 30-minute incubation at 37 C/5% CO2, the fluorescence intensity in the plates was measured using a ViewLux plate reader.
Potency is the fitted concentration of half-maximal effect.

Row | Structure (SMILES) | Potency | viability change, negative = cytotoxic
1 | O=S(=O)(O)c1ccc2nc(-c3ccccc3)[nH]c2c1 | inactive | 
2 | CCCC(=O)c1ccccc1 | inactive | 
3 | CCCCC/C=C/CC1CC(=O)OC1=O (stereo not given) | inactive | 
4 | CC(=O)CC(C)=O | inactive | 
5 | Cc1cc(C(C)(C)C)c(O)c(C(C)(C)C)c1 | inactive | 
6 | O=C(O[C@@H]1Cc2c(O)cc(O)cc2O[C@@H]1c1cc(O)c(O)c(O)c1)c1cc(O)c(O)c(O)c1 | 48.7 µM (active) and 52.5 µM (active) | 
7 | CC(C)CCOC(=O)c1ccc(N(C)C)cc1 | inactive | 
8 | NNCCc1ccccc1 | inactive | 
9 | CC1=CC(=O)c2ccccc2C1=O | 61.1 µM (active) and inactive | 
10 | c1ccc2cc3c(ccc4ccccc43)cc2c1 | inactive | 
11 | CCN(CC)CCOc1ccc(/C(=C(\Cl)c2ccccc2)c2ccccc2)cc1 | 55.6 µM (active) and 26.6 µM (active) | 
12 | CCCNC(C)C(=O)Nc1ccccc1C (stereo not given) | inactive | 
13 | CCn1c2ccccc2c2cc(N)ccc21 | inactive | 
14 | CC(=O)O[C@]1(C(C)=O)CC[C@H]2[C@@H]3C[C@H](C)C4=CC(=O)CC[C@]4(C)[C@H]3CC[C@@]21C | 61.1 µM (active) | 
15 | O=C1CC2(CCCC2)CC(=O)N1CCCCN1CCN(c2ncccn2)CC1 | inactive | 
16 | O=C(O)c1cccc(C(=O)O)c1 | inactive | 
17 | COC(=O)/C=C/c1ccccc1 | inactive | 
18 | CCCOC(=O)c1cc(O)c(O)c(O)c1 | 54.2 µM (active) and 61.1 µM (active) | 
19 | CCCCCC(=O)O[C@]1(C(C)=O)CC[C@H]2[C@@H]3CCC4=CC(=O)CC[C@]4(C)[C@H]3CC[C@@]21C | 48.2 µM (active) and 29.8 µM (active) | 
20 | O=C(Oc1ccccc1)c1ccccc1O | inactive | 

Row | Structure (SMILES) | Potency | viability change, negative = cytotoxic
21 | CC[C@]1(O)C[C@@H]2CN(CCc3c([nH]c4ccccc34)[C@@](C(=O)OC)(c3cc4c(cc3OC)N(C)[C@H]3[C@@](O)(C(=O)OC)[C@H](OC(C)=O)[C@]5(CC)C=CCN6CC[C@]43[C@@H]65)C2)C1 | 0.841 µM (active) | 
22 | CC(=O)C1=C(C)[C@@H]2C[C@@]3(C1)[C@H](C)CC[C@H]3C2(C)C | inactive | 
23 | CC(C)(C)NCC(O)COc1ccccc1OCC1CCCO1 (stereo not given) | inactive | 
24 | CC[C@@H](N)CO | inactive | 
25 | CC(N)=O | inactive | 
26 | CCC(C)(Oc1ccc(C2(c3ccc(OC(C)(CC)C(=O)O)cc3)CCCCC2)cc1)C(=O)O (stereo not given) | inactive | 
27 | CC(COc1ccccc1)N(CCCl)Cc1ccccc1 (stereo not given) | inactive | 
28 | CN1C(=O)c2ccc([N+](=O)[O-])cc2C1=O | inactive | 
29 | CC(=O)OCC1=C(C(=O)O)N2C(=O)[C@@H](NC(=O)Cc3cccs3)[C@H]2SC1 | inactive | 
30 | NCCO | inactive | 
31 | c1ccc2c(c1)-c1cccc3c1c-2cc1ccccc13 | inactive | 
32 | CCc1ccc(C(c2ccc(CC)cc2)C(Cl)Cl)cc1 | inactive | 
33 | c1ccc2n[nH]nc2c1 | inactive | 
34 | C1COC(NC(C2CC2)C2CC2)=N1 | inactive | 
35 | CCCCCCCCCCCCCCCCCl |  | 1.81% [at 19 µM] (inactive)
36 | C#CC(C)(CC)OC(=O)c1ccccc1C(=O)O (stereo not given) | inactive | 
37 | O=C(Nc1ccccc1SSc1ccccc1NC(=O)c1ccccc1)c1ccccc1 | 43.5 µM (active) and 48.6 µM (active) | 
38 | COc1ccc(Cc2cnc(N)nc2N)cc1OC | inactive | 
39 | CCC(C)(C)C(=O)O[C@H]1C[C@@H](C)C=C2C=C[C@H](C)[C@H](CC[C@@H]3C[C@@H](O)CC(=O)O3)[C@H]21 | inactive | 
40 | O | inactive | 
